Screening results as filed in PubChem.
Tau fluor cs: counter-screen for tau fibril formation inhibitors; AID 1463; 0.93% of 280,000 active; tau K18 P301L Alexa594 fluorescence, heparin fibrillization; Potency, µM (top dose mostly 57.7 µM), for the others: top-dose activity change, negative = decrease; note: potency is the fitted concentration of half-maximal effect; nearly all actives have a fitted effect of over 55% in size
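Human tau K18 P301L (15 uM unlabeled, 0.24 uM Alexa 594-labeled) in 100 mM sodium acetate pH 7 with 20 uM heparin, 6 hr at 37 C. ThT 30 uM added, 1 hr ambient; Alexa 594 FP and total fluorescence read at 555/632 nm.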
JMJD2E inh: inhibitors of human JMJD2E histone demethylase | B2RXH2 | JMJD2E catalytic domain, FDH-coupled NADH fluorescence (FDH is formaldehyde dehydrogenase) | Potency, µM (series often up to 57.1 µM), for the others: top-dose activity change, negative = inhibition, most hits filed as inhibitors | 1.6% of 230,000 active | AID 2147; active = well fitted inhibition curve with a large enough effect, not every such curve was filed as active; inconclusive = small, poorly fitted or top-dose-only effect, or another doubt; inactive = no such curve, though single readings can be large or run the other way;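 note: potency is the fitted concentration of half-maximal effect; 0% = wells with enzyme and -100% = buffer wells without enzyme; nearly all actives have a fitted effect of over 50% in size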
Target sequence (B2RXH2 1-337 limits assumed): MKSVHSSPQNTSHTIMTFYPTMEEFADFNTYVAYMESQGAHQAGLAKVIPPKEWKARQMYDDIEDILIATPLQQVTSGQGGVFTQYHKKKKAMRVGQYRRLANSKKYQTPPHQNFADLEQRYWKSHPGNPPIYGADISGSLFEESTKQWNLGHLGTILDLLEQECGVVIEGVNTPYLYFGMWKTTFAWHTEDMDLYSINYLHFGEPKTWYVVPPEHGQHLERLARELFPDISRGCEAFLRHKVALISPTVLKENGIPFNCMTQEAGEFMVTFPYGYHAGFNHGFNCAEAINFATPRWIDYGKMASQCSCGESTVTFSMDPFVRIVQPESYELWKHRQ
FBPA coupling cs: inhibits coupling enzyme system, counter-screen for aldolase hits; coupling enzyme system counterscreen, AmpLite Red fluorescence; activity change, negative = inhibition, % at 58.2 µM, hits read low; 0.67% of 290,000 active; AID 2472; in the data active = activity change below about -30%
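Activity here indicates interference with the coupling reaction, not aldolase inhibition. Compounds at 57.5 uM final met coupling enzymes for 10 min at RT; substrate and AmpLite Red detection followed, with a 525/598 nm fluorescence read after 20 min.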
Tau ThT inhib: tau fibrillization inhibition (ThT binding); P10636; recombinant tau K18 P301L (four-repeat tau fragment), heparin-induced fibrillization, ThT fluorescence; Potency, µM (doses to about 57.4 µM), inactives show top-dose activity, negative = inhibition, most hits filed as inhibitors; 2.1% of 270,000 active; AID 1460; note: potency is the fitted concentration of half-maximal effect; nearly all actives have a fitted effect of over 55% in size
Target sequence (P10636 561-689 P618L limits assumed): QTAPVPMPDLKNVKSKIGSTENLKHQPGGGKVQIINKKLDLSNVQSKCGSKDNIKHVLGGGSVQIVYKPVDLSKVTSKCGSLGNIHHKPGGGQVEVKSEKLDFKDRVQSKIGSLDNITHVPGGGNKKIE
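K18 P301L tau (15 uM + 0.24 uM Alexa 594-tagged), heparin 20 uM, NaOAc pH 7, 6 h 37 C; ThT 30 uM, 1 h RT, ex 450/em 510 nm.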
Tau fibril FP: blocks human tau fibril formation measured by polarization | K18 P301L tau heparin fibrillization, Alexa594 FP, 6 h | Potency, µM (series often up to 57.7 µM), for the others: at the top dose activity, negative = inhibition, actives largely listed as inhibitors | 0.39% of 280,000 active | AID 1468; note: potency is the fitted concentration of half-maximal effect; nearly all actives have a fitted effect of over 55% in size
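Steps: dispense K18 P301L tau (15 uM plus 0.24 uM Alexa 594 tracer, final) in pH 7 sodium acetate; add compound; add heparin (20 uM final); incubate 6 hr, 37 C; add ThT (30 uM final); after 1 hr ambient, read FP.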
The depositor's hits bear a star; ? = inconclusive; nt = no result given; ! = a repeat was not active; [ ] = dose if it differs, or a comment. A selection: hits, their analogues and other compounds. The true share with any hit is near 3%. Unless noted, calls come from the whole dose curve; as a rule, active = well fitted curve in the direction sought with a large enough effect; inconclusive = small, poorly fitted or top-dose-only effect, or another doubt; inactive = no such curve, though single readings can be large; an effect the other way counts as inactive or inconclusive. Unless noted, % is set by controls: 0 for no effect and ±100 for the full control effect.

SMILES	Tau fluor cs	JMJD2E inh	FBPA coupling cs	Tau ThT inhib	Tau fibril FP
Cc1ccc(CNc2nc3ccccc3n3c(C)nnc23)cc1	-19.8%	nt	nt	-1.7%	-8.3%
CC(C)[C@H](O)CC[C@@H](C)C1CC[C@H]2C3CC=C4C[C@@H](O)CC[C@]4(C)C3CC[C@]12C (stereo partly specified)	1.5%	nt	nt	-10.3%	-9.1%
COc1ccc(N(C(=O)COc2ccc(Br)cc2)S(=O)(=O)c2ccc(C)cc2)cc1	0.8%	nt	nt	-7.3%	3.6%
COc1ccc(/C=N/NC(=O)c2nn(-c3ccc(C)c(C)c3)c(=O)c3ccccc23)cc1	-18.7%	?	1.0	-19.7%	-1.4%
COc1ccc(Sc2ccc(/C=C3\C(=O)NN(c4ccccc4)C3=O)o2)cc1	?	-11.8%	4.3	10µM*	?
C(=C\c1nccc2c1[nH]c1ccccc12)/c1ccccc1	20µM*[quencher]	?	-6.6	?	-19.1%
C=CCOc1c(Br)cc(CNc2ccc(NC(=O)CCC)cc2)cc1OCC	?	-24.8%	-0.9	?	?
CC(=O)OCC(NC(=O)C(CCCCNC(=O)OCc1ccccc1)NC(=O)OC(C)(C)C)C1OC(n2cc(F)c(=O)[nH]c2=O)C(OC(C)=O)C1OC(C)=O (stereo unspecified)	nt	nt	5.7	nt	nt
Cc1ccccc1Nc1nc(-c2sc(NC(=O)c3ccccc3)nc2C)cs1	?	?	-3.1	?	4.2%
Cc1nc2nncn2c(NCc2ccc(Cl)cc2)c1C	-0.6%	nt	nt	6.1%	-3.6%
Cc1ccc(-c2ccccc2NC(=O)CCl)o1	-1.4%	?	-49.5*	-3.4%	4.8%
O=c1cc(-c2ccccc2)oc2cc(O[C@@H]3O[C@H](CO)[C@@H](O)[C@H](O)[C@H]3O)c(O)c(O)c12	-29.7%	12.6µM*	-8.2	?	-0.1%
O=C(N/C=C/c1ccccc1)Nc1ccc(Cl)cc1	5.01µM*[quencher]	?	1.3	?	?
COc1ccc(CNc2cc(NCCCO)c([N+](=O)[O-])c3nonc23)cc1	-4.2%	?	-28.0	3.2%	5.3%
O=[N+]([O-])c1cc(Cl)c(O)c2ncccc12	-19.9%	?	-20.9	12.6µM*	-5.3%
COc1ccc(N=Nc2nc3ccc(Br)cc3n2C)cc1	-21.8%	6.9%	2.3	1.58µM*	3.5%
CCOC(=O)c1c(C)sc(-c2c(-c3ccc(OC)c(F)c3)[nH]c3c2c(=O)[nH]c(=O)n3C)c1O	12.6µM*[quencher]	nt	nt	?	13.4%
CC(C)(C)C(=O)CSc1nc2ccsc2c(=O)n1Cc1ccccc1Cl	-25.8%	nt	nt	-11.3%	-8.6%
O=C(NCCNC(=O)c1cc(OCC(F)(F)F)ccc1OCC(F)(F)F)Nc1ccc(OC(F)(F)F)cc1	-25.6%	-1.4%	-3.4	10.3%	3.55µM*
CCOc1ccc(CNC(=O)C2CCN(c3nc4ccccc4nc3C(F)(F)F)CC2)cc1OC	-3.7%	nt	nt	-5.7%	-6.0%
Nc1nn(-c2ccccc2)c(N)c1N=Nc1ccccc1F	?	10.8%	-0.6	4.47µM*	5.5%
O=C(Nc1ccccc1)Oc1ccc[nH]c1=O	-27.5%	22.4µM*	-43.6*	nt	-20.4%
O=[N+]([O-])c1cc(Cl)c2cccnc2c1O	-9.3%	12.6µM*	-7.8	10µM*	-2.8%
CC(=O)C1=C(c2ccccc2)NC(=O)NC1c1ccc(O)c(O)c1 (stereo unspecified)	-17.2%	?	-8.0	?	-9.3%
CCn1c(C)nc2cc(C(=O)N/N=C/c3cccc(O)c3O)ccc21	-19.0%	3.55µM*	-8.9	?	0.3%
COc1ccc2nc(C)cc(SCC(=O)N/N=C/c3ccc(O)cc3O)c2c1	?	1.3%	1.5	?	2.4%
COc1ccc(C2=CC3=C(Br)C(=O)C(C)(OC(=O)c4ccc(Cl)nc4)C(=O)C3=CO2)cc1 (stereo unspecified)	?	-3.6%	-2.4	28.2µM*	?
NS(=O)(=O)c1nn2cc(-c3ccccc3)nc2s1	nt	nt	0.4	nt	nt
c1cc2[nH]snc2c2nc(C3CC3)nc12	-13.4%	20µM*	-19.4	?	-11.7%
CN=c1nc(-c2ccccc2)n(-c2ccccc2)s1	-16.2%	3.16µM*	nt	22.4µM*	?
